MLL CXXC-DNA inh: qHTS Fluorescence Polarization Assay for Inhibitors of MLL CXXC domain - DNA interaction. MLL-CXXC / FITC-HOXA9 DNA fluorescence polarization. Potency, µM (doses to about 115 µM), for inactives: top-dose activity change, negative = inhibition, hits mostly inhibitors. actives 0.037% (n = 290,000). AID 2662, 2010; active = well fitted inhibition curve with a large enough effect in the polarisation, with a control signal flat, not every such curve was filed as active; inconclusive = small, poorly fitted or top-dose-only effect, or effect the other way, or a change in a side signal; inactive = no such curve, though single readings can be large or run the other way; the % refers to the polarisation; also: potency is read from the fitted curve at half-maximal effect
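Fluorescence polarization: 7 uM MLL-CXXC (stock) preincubated 5 min with compounds, then 50 nM fluorescein-HOX-A9 DNA (stock) added; 30 min ambient. Buffer 50 mM Tris-HCl pH 7.5, 50 mM NaCl, 1 mM DTT, 0.05% BSA.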
Menin MLL FP FL: qHTS Assay for Inhibitors Targeting the Menin-MLL Interaction in MLL Related Leukemias: Competition With Fluorescein Labeled MLL-derived Peptide. Fluorescence polarization, fluorescein-MLL peptide displacement from menin. FP activity change, % at 61.4 µM. 290,000 tested, under 10 active. AID 1766, 2009; active = well fitted curve in the direction sought with a large enough effect in the polarisation, not every such curve was filed as active; inconclusive = small, poorly fitted or top-dose-only effect, or effect the other way, or a change in a side signal; inactive = no such curve, though single readings can be large or run the other way; the % refers to the polarisation; also: % of control where 0% means no effect
PKM2 activator: qHTS Assay for Activators of Human Muscle isoform 2 Pyruvate Kinase. Pyruvate kinase PKM (Homo sapiens), P14618. actives 0.34% (n = 260,000). Potency, µM (series often up to 57.5 µM), for inactives: at the highest dose activation, usual class: activators. purified PKM2, Kinase-Glo ATP luminescence, activation; response scale: 0% is enzyme alone, no compound; active = well fitted activation curve with a large enough effect; inconclusive = small, poorly fitted or top-dose-only effect; inactive = no such curve, though single readings can be large or run the other way; also: potency is read from the fitted curve at half-maximal effect; % is scaled to controls: 0 for no effect and ±100 for the full control effect; nearly all actives have a fitted effect of over 55% in size
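ATP formation by purified human PK-M2, quantified via coupled luciferase luminescence after 1 h at room temperature with 0.1 mM ADP and 0.5 mM PEP final.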
Menin-MLL TR inh: qHTS Assay for Inhibitors Targeting the Menin-MLL Interaction in MLL Related Leukemias: Competition With Texas Red Labeled MLL-derived Mutant Peptide | Potency, µM (highest dose often 61.6 µM), without a hit: at the highest dose FP activity change, negative = inhibition, most hits filed as inhibitors | Menin + Texas Red MLL mutant peptide, fluorescence polarization | actives 0.23% (n = 270,000) | AID 1768, 2009; active = well fitted inhibition curve with a large enough effect in the polarisation, with a control signal flat, not every such curve was filed as active; inconclusive = small, poorly fitted or top-dose-only effect, or effect the other way, or a change in a side signal; inactive = no such curve, though single readings can be large or run the other way; the % refers to the polarisation; also: potency is read from the fitted curve at half-maximal effect; % of control where 0% means no effect
Target sequence (O00255 whole entry, looked up): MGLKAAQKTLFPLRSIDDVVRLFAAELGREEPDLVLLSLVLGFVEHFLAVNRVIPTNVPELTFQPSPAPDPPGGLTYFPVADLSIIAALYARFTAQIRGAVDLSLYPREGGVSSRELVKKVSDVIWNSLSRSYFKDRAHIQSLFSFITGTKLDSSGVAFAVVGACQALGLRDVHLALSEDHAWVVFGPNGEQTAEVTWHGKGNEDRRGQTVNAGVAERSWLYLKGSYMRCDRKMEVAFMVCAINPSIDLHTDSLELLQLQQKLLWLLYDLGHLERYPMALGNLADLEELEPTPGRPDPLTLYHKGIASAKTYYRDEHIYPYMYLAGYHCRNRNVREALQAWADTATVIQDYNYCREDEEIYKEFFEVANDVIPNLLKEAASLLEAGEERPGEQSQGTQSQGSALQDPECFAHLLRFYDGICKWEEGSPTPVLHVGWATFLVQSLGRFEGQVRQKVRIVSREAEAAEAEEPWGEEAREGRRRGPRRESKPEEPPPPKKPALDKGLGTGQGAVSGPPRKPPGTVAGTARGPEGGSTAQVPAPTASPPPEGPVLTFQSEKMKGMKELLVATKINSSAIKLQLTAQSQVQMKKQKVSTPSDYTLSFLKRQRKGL
* = called active by the depositor; ? = inconclusive; · = not tested or not shown; [ ] = remark or other dose. Sampled rows, rich in hits. Any-hit rate of the full collection: about 0.41%.

SMILES | MLL CXXC-DNA inh | Menin MLL FP FL | PKM2 activator | Menin-MLL TR inh
COc1cccc(NC(=O)CSc2ccc(-c3ccco3)nn2)c1 | 15.6% | · | 3.16µM* | ·
CCOc1ccc(-c2csc(NC(=O)CSC3=NC(=O)CN3C(C)=O)n2)c2ccccc12 | 12.7% | 4.2 | ? | 19.2%
O=C1S/C(=C\c2ccc(N3CCOCC3)o2)C(=O)N1Cc1c(F)cccc1Cl | ? | ? | 2.51µM* | ?
Cc1ccc(S(=O)(=O)N2CCN(c3cnn(C)c(=O)c3Cl)CC2)cc1 | 0.9% | -1.6 | 20µM* | -2.1%
Cc1csc(SCC(=O)Nc2cc(S(=O)(=O)N3CCOCC3)ccc2N2CCOCC2)n1 | -6.3% | -1.9 | -3.0% | ·
COc1ccc(N2C(=O)CC(Sc3nnnn3-c3ccc(F)cc3)C2=O)cc1 (stereo unspecified) | 10.2% | 1.1 | 28.2µM* | -0.9%
Cc1ccc(C(=O)OC[C@H]2O[C@H](Cl)C[C@@H]2OC(=O)c2ccc(C)cc2)cc1 | · | -2.4 | · | 0.8%
Cc1csc(SCC(=O)c2ccc(S(=O)(=O)N3CCOCC3)cc2)n1 | -14.7% | ? | 28.2µM* | -2.5%
O=C(c1cccs1)N1CCN(S(=O)(=O)c2cccs2)CC1 | 3.5% | -6.2 | 27.2% | -11.2%
CCOc1ccc(S(=O)(=O)N2CCc3cc(OC)c(OC)cc3C2)cc1 | -4.7% | 1.0 | 15.8µM* | 1.9%
COC(=O)c1cc2c(-c3ccccc3)c(C)c3ccccn3c-2c1C(=O)OC | -1.2% | ? | 3.8% | 35.5µM*
CCCCC[C@H](O)/C=C/[C@H]1OC(O)C[C@H](O)[C@@H]1C/C=C\CC(=O)O (stereo partly specified) | · | -2.5 | · | -14.0%
COc1ccc(-c2ccccc2C2C3C=CCCC3(C)C(=O)N2Cc2ccccc2)cc1 (stereo unspecified) | · | -0.5 | · | -16.2%
C/C(=C\c1ccc(C)o1)C(=O)c1c(C)cc(C)[nH]c1=O | 4.5% | 4.8 | 10µM* | -2.5%
Cc1ccccc1NC(=O)CCC(=O)OCC(=O)c1ccc(-c2ccccc2)cc1 | -15.8% | -0.8 | -7.7% | 35.5µM*
CCC(CNc1cc(OC)cc2cccnc12)NC1CCCCC1 (stereo unspecified) | ? | ? | 8.6% | 35.5µM*
FC(F)(F)c1ccc(-c2noc(-c3ccccc3)c2I)cc1 | · | -0.7 | · | ?
CC(C)(C)C(=O)Oc1ccc(S(=O)(=O)Nc2ccccc2C(=O)NCC(=O)O)cc1 | -2.2% | -2.1 | · | 8.1%
NCCCC[C@@H](N)C(=O)O | · | 1.0 | · | 14.9%
Cc1ccc(-c2csc3nc(C)n(-n4c(C)ccc4C)c(=O)c23)o1 | 41.5% | 1.3 | 14.1µM* | -17.2%
COc1ccc(NS(=O)(=O)c2cc(NC(=O)/C=C/c3cc(OC)ccc3OC)ccc2N2CCCCC2)cc1 | 2.6% | 0.3 | 3.4% | 10µM*
CO[C@@H]1c2cc(F)ccc2/C(=C\CCOC(=O)C/C=C/c2ccccc2)[C@H]1C | · | 2.1 | · | 0.1%
Cn1c(=O)c2ccccc2n(Cc2ccccc2F)c1=O | -10.1% | 3.8 | -7.6% | -10.3%
Cc1ccccc1NS(=O)(=O)c1cc2c(cc1C)NC(=O)CO2 | · | -5.2 | 5.62µM* | 5.0%
CCn1c(C)nc2cc(C(=O)N/N=C/c3cccc(OC)c3O)ccc21 | 5.1% | 11.1 | 5.9% | ?
SMILES | MLL CXXC-DNA inh | Menin MLL FP FL | PKM2 activator | Menin-MLL TR inh
CCOC(=O)/C(C#N)=C/C=C1\C=Cc2ccccc2N1CC | 177.2% | ? | 1.7% | 25.1µM*
CC(=O)OCC(NC(=O)C(C)NC(=O)OC(C)(C)C)C1OC(n2cc(F)c(=O)[nH]c2=O)C(OC(C)=O)C1OC(C)=O (stereo unspecified) | · | -2.7 | · | -8.6%
CCN(CC)c1ccc(/C=C2\SC(=O)N(C(C)C)C2=O)o1 | ? | ? | 12.6µM* | ·
COc1ccc(N=C2S/C(=C\c3ccc(N4CCOCC4)o3)C(=O)N2CCc2c[nH]c3ccccc23)cc1 | -7.9% | ? | 3.16µM* | ?
COc1ccc(S(=O)(=O)N2CCC(n3cnc4ccccc43)CC2)cc1 | 1.6% | 3.5 | 15.8µM* | -4.7%
Cc1nnc(NC(=O)CSc2ccc(-c3ccco3)nn2)s1 | 3.5% | 6.7 | 20µM* | 2.9%
Cc1ccc2nc(-c3ccco3)c(Nc3ccccc3)n2c1 | 13.7% | -0.9 | -14.3% | -19.2%
Cc1ccc(C2CC(=O)Oc3cc(C)c(Cl)cc32)cc1 (stereo unspecified) | · | -8.1[94.6 µM] | · | 16.4%[94.6 µM]
CCCCC(=O)O[C@]1(C(=O)CO)[C@H](C)C[C@H]2[C@@H]3CCC4=CC(=O)C=C[C@]4(C)[C@@]3(F)[C@@H](O)C[C@@]21C | 7.2% | -0.9 | · | 3.3%
O=C(O)C1NCCN(C(=O)c2ccc3c(ccc4ccccc43)c2)C1C(=O)O (stereo unspecified) | · | 0.4 | · | -2.0%
C/C=C\C=C/C(=O)Nc1cccc(C2=NOC3(C2)C[C@H](C(N)=O)N(C(=O)c2ccc(OC)cc2)C3)c1 (stereo partly specified) | -2.5% | 10.2 | 14.1µM* | ·
N#Cc1cccc(-c2nccc(-n3ccnc3)n2)c1 | · | -2.2 | · | -4.6%
O=C(CCCc1cccs1)N1CCN(S(=O)(=O)c2ccccc2Br)CC1 | 4.1% | 2.5 | 11.2µM* | -8.4%
C/C=C\C=C/C(=O)Nc1cccc(C2=NOC3(C2)C[C@H](C(N)=O)N(C(=O)CC)C3)c1 (stereo partly specified) | 4.2% | -0.9 | 12.6µM* | ·
CC1CC2(C)Oc3ccccc3C3OCC1(COC(=O)Nc1ccccc1)C(C)C32 (stereo unspecified) | · | -0.5 | · | -1.7%[24.8 µM]
CCOc1cc(N2CCOCC2)c(OCC)cc1NC(C)C(=O)N1CCN(CC)CC1 (stereo unspecified) | 16.6% | -0.5 | -2.6% | 31.6µM*
O=C(CSc1ccccc1)N1CCN(S(=O)(=O)c2cccs2)CC1 | 24.3% | · | 1.12µM* | ·
Clc1ccccc1Cn1nnc2c(NCC3CC3)ncnc21 | -1.1% | 3.5 | 8.91µM* | 5.4%
Cc1cc(N)ccc1-n1c(C)ccc1C | 9.4% | 1.0 | -2.7% | ?
CC(C)C[C@@H](CC(=O)N[C@@H](CCC(=O)O)CC(=O)O)NC(=O)[C@@H]1CCCC[C@H]1NC(=O)C[C@@H](NC(=O)C[C@H](CO)NC(=O)[C@@H]1CNCC[C@H]1N)C(C)C | · | 1.7 | · | 3.7%
CC(=O)N1CCC2(CC1)CN(c1ccccn1)C2 | · | 4.2 | · | 6.6%
CCNc1ncc2nc(CCc3ccccc3)c(=O)n(Cc3ccc(F)cc3)c2n1 | · | ? | · | 13.4%
COc1ccc(C2=Nn3c(nnc3-c3ccccc3OC)SC2)cc1OC | -5.6% | 5.3 | 4.6% | 11.2µM*

High-throughput results as filed in PubChem.
